Laboratory results as given in ChEMBL document CHEMBL4513216, “Probing the Open Global Health Chemical Diversity Library for Multistage-Active Starting Points for Next-Generation Antimalarials” (ACS Infect Dis, 2020).
The campaign covered roughly 68,000 compounds. About 2,700 (4%) showed an effect of 50% or more. Shown is part of a subset that was picked to be rich in strong results.

The compounds below were run on Plasmodium berghei (assay: Screen against P. berghei liver stage (PbLuc), transformed with Luciferase, at 2uM). Settings: tested at 2 uM.
Assay type: functional, HepG2

Compared with Cc1ncccc1CNC(CCO)C1CCCCC1 (stereo unspecified), Cc1oc(-c2ccsc2)nc1CN1CC[C@@H]2CCCC[C@H]2C1 is higher in INHIBITION: -16.72% for the first, 54.49% for the second.

Going from O=C(CN1CCNC1=O)NCc1ccc2sccc2c1 to CN(Cc1ccoc1)C(=O)C1CC(=O)N(Cc2ccncc2)C1 (stereo unspecified), the INHIBITION rises from -18.57% to 10.91%.

Going from Cc1nnc(C2Cc3ccccc3CN2Cc2ncc(Cl)n2C)o1 (stereo unspecified) to Cc1ncc2c(n1)CN(Cc1nc(-c3ccsc3)oc1C)CC2, the INHIBITION rises from 27.59% to 31.05%.

First: COCc1cncc2c1CCN(C(=O)c1ccoc1C)C2
Second: COCc1c(C(=O)N2CCCC(C(=O)c3ccccc3)C2)noc1C (stereo unspecified)
The INHIBITION of the first is higher: 34.02% for the first, 10.1% for the second.

Compared with Cc1nonc1CN(C)c1nc(-c2ccco2)nc2c1CCN(C)CC2, Cc1noc(CN(C)c2nc(-c3ccco3)nc3c2CCN(C)CC3)n1 is lower in INHIBITION: 38.91% for the first, 18.14% for the second.

Going from Cc1cc(CN(C)c2nc(-c3ccco3)nc3c2CCN(C)CC3)on1 to CC(C)c1nnc2n1CCN(Cc1nc3c(F)cccc3[nH]1)C2, the INHIBITION falls from 67.05% to 45.4%.

Going from CNc1nc(C(=O)N2CCn3nc(C(=O)OC)cc3C2)cs1 to Cn1nc(C(=O)N2CCOCC2)cc1C(=O)Nc1ccc(Cl)cc1Cl, the INHIBITION rises from -0.15% to 61.02%.

Going from O=S1(=O)CCN2C(=N1)Oc1ccc(Cl)cc12 to Cn1nc(C(=O)N2CCOCC2)cc1C(=O)Nc1c(Cl)cccc1Cl, the INHIBITION falls from 22.96% to 13.45%.

Going from CN(CCc1ccccn1)C(=O)c1cccs1 to CN(Cc1ccon1)C(=O)C1CC(=O)N(Cc2ccncc2)C1 (stereo unspecified), the INHIBITION falls from 24.64% to 15.96%.

Compared with CN(Cc1cnc(N)nc1)C(=O)C1CC(=O)N(Cc2ccncc2)C1 (stereo unspecified), CCc1ncncc1C(=O)N1CCCN(Cc2ccc(C)cc2)CC1 is lower in INHIBITION: 59.8% for the first, -8.84% for the second.

Going from Cc1oc(-c2ccsc2)nc1CN1CCCC(c2ccnn2C)C1 (stereo unspecified) to Cc1ccc(C(=O)N2CCN(Cc3ccsc3)CC2)n1C, the INHIBITION rises from 13.88% to 43.52%.

First: CN(C)Cc1nc2c(o1)CN(S(=O)(=O)c1cccs1)C2
Second: CC(C)c1ncncc1C(=O)N1CCCN(Cc2cccs2)CC1
The INHIBITION of the first is lower: -0.45% for the first, 8.37% for the second.

First: Cn1nc(C(=O)N2CCOCC2)cc1C(=O)Nc1ncc(Cl)cc1Cl
Second: CC(C)c1ncncc1C(=O)N1CCN(Cc2cscn2)CC1
The INHIBITION of the first is lower: -47.52% for the first, -43.47% for the second.

Going from CC(C)CC(NC(=O)c1ccc[nH]1)C(=O)N1CCC(CO)CC1 (stereo unspecified) to O=C(c1cc(C2CC2)[nH]n1)N1CCN(Cc2ccsc2)CC1, the INHIBITION rises from 20.3% to 44.43%.

Going from CC(C)[C@H]1CN(c2cnccn2)C[C@@H]1NC(=O)C1(C#N)CCOCC1 to CC(C)c1ncncc1C(=O)N1CCN(Cc2cccnc2)CC1, the INHIBITION rises from 2.3% to 33.61%.

Going from CC(C)c1ncncc1C(=O)N1CCCN(Cc2ccccc2)CC1 to CC(C)c1ncncc1C(=O)N1CCN(Cc2ccsc2)CC1, the INHIBITION rises from 56.02% to 58.05%.

Going from CCc1ncncc1C(=O)N1CCN(Cc2ccsc2)CC1 to CCc1ncncc1C(=O)N1CCCN(Cc2ccc(C#N)cc2)CC1, the INHIBITION rises from -45.83% to 68.24%.

First: CCc1ncncc1C(=O)N1CCCN(Cc2ccccc2C)CC1
Second: Cc1cc(C(=O)N2CCN(Cc3ccsc3)CC2)c(C)n1C1CC1
The INHIBITION of the first is lower: -23.42% for the first, 53.58% for the second.
